Data from PubChem BioAssay AID1006 (Sanford-Burnham Center for Chemical Genomics, 2008).
Among all 200,000 compounds or so, about 3,000 (1.5%) were called active. The list comes from a sample in which actives are over-represented; it also holds similar structures and randomly drawn compounds. A number with no mark means an inactive call.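 Rule for the calls: active = inhibition above about 50% when tested at 10 µM (limit read from the data); inactive = the rest.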

What follows are molecules tested against Luciferin 4-monooxygenase (Photinus pyralis) (UniProt P08659) (assay: firefly luciferase enzyme inhibitors, primary screen, artefact control for luciferase-based inhibitor screens, biochemical, luminescence, ATPLite (AID 1006)). Details: 10 min, at 10 µM, active compounds read high.
Chain of Luciferin 4-monooxygenase (Photinus pyralis) (P08659 whole entry, looked up): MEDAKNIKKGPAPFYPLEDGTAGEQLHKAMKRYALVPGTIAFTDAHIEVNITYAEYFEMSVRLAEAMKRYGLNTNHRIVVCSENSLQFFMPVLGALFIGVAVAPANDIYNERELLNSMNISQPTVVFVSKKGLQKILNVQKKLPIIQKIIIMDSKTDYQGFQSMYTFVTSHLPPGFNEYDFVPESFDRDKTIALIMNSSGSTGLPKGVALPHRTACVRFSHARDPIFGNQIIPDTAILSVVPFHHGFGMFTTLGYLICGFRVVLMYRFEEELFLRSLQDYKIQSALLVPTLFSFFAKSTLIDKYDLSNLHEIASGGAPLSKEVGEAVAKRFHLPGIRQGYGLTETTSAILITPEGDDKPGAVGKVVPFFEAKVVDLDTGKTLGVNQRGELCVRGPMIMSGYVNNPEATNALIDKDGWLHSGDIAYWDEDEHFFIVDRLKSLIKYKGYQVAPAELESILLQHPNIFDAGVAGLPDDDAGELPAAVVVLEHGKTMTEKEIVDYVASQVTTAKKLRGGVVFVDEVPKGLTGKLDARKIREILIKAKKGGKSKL

| SMILES | inhibition |
| --- | --- |
| COc1ccc(/C=N/Nc2nc3ccccc3c(=O)[nH]2)cc1 | 59.4% (active) |
| Cc1ccc(SCCC(=O)Nc2cc(C)on2)cc1 | -4.4% |
| COc1ccc(-c2csc(-c3cccs3)n2)cc1OC | 19.9% |
| Cc1ccc(-c2cc(C(F)(F)F)n3ncc(C(=O)N4CCCCC4c4cccnc4)c3n2)cc1 (stereo not given) | -6.3% |
| CC(C)N(Cc1ccccc1)C(=O)COC(=O)c1cnccn1 | -3.5% |
| COc1ccc(-c2csc(Nc3ccccn3)n2)cc1 | 49.9% |
| CCOC(=O)CCCNC(=O)COC(=O)/C=C/c1ccc2c(c1)OCO2 | -1.4% |
| O=C(c1cc(Cl)cc(Cl)c1)N1CCC(=O)N(C(COCc2ccccc2)Cc2ccccc2)CC1 (stereo not given) | -9.5% |
| Cc1cc(C)c2c(NC(=O)C3CC3)nn(C)c2n1 | -5.8% |
| CC(C)C(=O)Nc1cccc(C(=O)Nc2ccc3c(c2)OCO3)c1 | 33% |
| CC(C)(C)C1CCC(C(=O)Nc2cccnc2)CC1 (stereo not given) | -3.4% |
| O=C(Nc1ccc2c(c1)CCC2)c1ccc(Br)s1 | 57.1% (active) |
| CC(C)CC(=O)N/C(N)=N/c1nc2ccccc2s1 | 63.5% (active) |
| CCCC(=O)Nc1ccc(C(=O)N/N=C/c2ccc[nH]2)cc1 | -1.8% |
| Cn1c(=NC(=O)C2CC2)sc2cc(F)cc(F)c21 | 0.6% |
| CCCCN(CC)CCCNC(=O)c1ccc(CSc2nc3ccncc3[nH]2)cc1 | 37.9% |
| Cc1cc(C(=O)CCl)c(C)n1CC1COc2ccccc2O1 (stereo not given) | -0.3% |
| O=c1c2ccccc2nc(N/N=C/c2ccccc2)n1O | 90.5% (active) |
| N#C/C(=C(\O)C(F)(F)F)c1nnc2n1CCCCC2 | -6.2% |
| COc1ccccc1C(=O)NNC(=O)c1ccc(NC(=O)c2ccccc2)cc1 | -1.7% |
| CCc1cc2c(=O)c(-c3ccon3)c(N)oc2cc1OC | 59.4% (active) |
| NC(=O)Nc1ccccc1C(=O)NCCc1ccccc1 | 2% |

| SMILES | inhibition |
| --- | --- |
| Cc1ccc(-c2nc(-c3cccnc3)sc2CC(=O)Nc2ccc(C)c(Cl)c2)cc1 | -1.9% |
| C/C(=N\Nc1nc2ccccc2[nH]1)c1cccs1 | 73.6% (active) |
| Cc1ccc(-n2c(C)cc(/C=C(\C#N)C(=O)NCC3CCCO3)c2C)cc1 (stereo not given) | 72.2% (active) |
| Cc1[nH]n(-c2ccccc2)c(=O)c1/C=N/NC(=O)c1ccoc1C | 20.6% |
| O=C(CCc1ccccc1)NNC(=O)c1ccc(Br)cc1 | -1.3% |
| Cn1c(=NC(=O)c2ccco2)sc2cccc(F)c21 | 59.7% (active) |
| COc1cc(NC(=O)COc2ccccc2Cl)ccc1NC(=O)C(C)C | -2.5% |
| O=C(N/N=C/C=C/c1ccco1)c1cccs1 | 12.4% |
| N/C(=N\OC(=O)Cc1ccc([N+](=O)[O-])cc1)c1ccccn1 | 9.6% |
| COc1ccccc1/C=C/C1=NC(=C\N(C)C)/C(=O)O1 | 0.6% |
| COc1ccc(C2=Nc3cc(C)ccc3OC2)cc1 | 77.4% (active) |
| COc1cc2c(C(=O)N3CCN(C)CC3)c(CSc3ccccc3)n(C)c2cc1Br | -9.2% |
| CC(Oc1ccccc1)C(=O)Nc1oc(-c2ccco2)c(-c2ccco2)c1C#N (stereo not given) | -6.2% |
| Cc1ccc(C(=O)N/C(=C/c2cccs2)C(=O)NCC2CCCO2)cc1 (stereo not given) | 0.4% |
| COc1ccc(NC(=S)N2N=CCC2c2ccccc2)cc1 (stereo not given) | 65.3% (active) |
| O=C1NC(c2ccccc2)CCC1(Cl)Cl (stereo not given) | -1.3% |
| O=C(Oc1cccnc1)c1cc2ccccc2oc1=O | -6.1% |
| c1ccc(-c2[nH]ncc2-c2nc3ccccc3[nH]2)cc1 | -8.5% |
| COc1ccc(NS(=O)(=O)c2cc(NC(=O)/C=C/c3cc(OC)c(OC)c(OC)c3)ccc2N2CCCCC2)cc1 | -5% |
| Cc1ccc(-c2cn3cc(C)ccc3n2)cc1 | 95.9% (active) |
| COc1ccccc1C(=O)Oc1ccc(N2C(=O)CCC2=O)cc1 | -2.3% |
| COc1cccc(C(=O)NNC(=O)c2ccccc2Br)c1 | 2.9% |

| SMILES | inhibition |
| --- | --- |
| O=c1oc(/C=C/c2ccccc2)nc2ccccc12 | 80.5% (active) |
| COc1ccc(OC)c(-n2c(=S)[nH]c3cc(C(=O)N4CCCCC4)ccc3c2=O)c1 | -6.8% |
| CCc1c(C)sc(NC(=O)/C=C/c2ccc3c(c2)OCO3)c1C(=O)OC | 5% |
| CCCCN(C)CCNC(=O)CSCc1ccc(C)cc1 | -9.7% |
| CCOC(=O)c1c(C)[nH]c2c1-c1ccccc1C(=O)C2=O | -5.3% |
| COc1ccc(-c2cc3ccc(OCc4nn[nH]n4)cc3oc2=O)cc1 | 81.4% (active) |
| Cc1ccc(NC(=O)C2(N3CCC3=O)CCCCC2)cc1 | -9% |
| O=C(Oc1ccccc1Cl)c1ccc(N2CCOCC2)c([N+](=O)[O-])c1 | -14.3% |
| CCOc1ccc(C(=O)Nc2nccs2)cc1[N+](=O)[O-] | -1.5% |
| CC(=O)c1cc(-c2ccccc2)n(CCC(=O)NC2CCCCCC2)c1C | -5.1% |
| CCOc1ccc(N=Cc2c(O)n(-c3cccc(C)n3)c(=O)c3ccccc23)cc1 | -1% |
| CN1CCN(C(=O)N2c3ccccc3CCc3ccccc32)CC1 | -4.4% |
| Cc1cccc(-n2c(C)cc(/C=N/NC(N)=S)c2C)c1 | 0.5% |
| COc1cccc(C(=O)Nc2ccc(NC(=O)c3ccco3)cn2)c1 | 6.5% |
| O=C(Nc1ccc2c(c1)OCCO2)c1ccc(Cl)c(S(=O)(=O)N2CCCCC2)c1 | 0.9% |
| CCCCCC(=O)Nc1ccc2oc(-c3ccncc3)nc2c1 | -5.7% |
| COc1ccc(NC(=S)N2CCCC(CO)C2)c(OC)c1 (stereo not given) | -2.4% |
| COc1ccc(C(=O)NNC(=O)c2cc(C)[nH]n2)cc1 | -3.5% |
| CC(=O)Nc1ccc(S(=O)(=O)NC2(C(F)(F)F)C(=O)NC(C)=C2C#N)cc1 (stereo not given) | -5.9% |
| Cc1ccnc(NC(=O)c2ccoc2C)c1 | 18.1% |
| CCS(=O)(=O)c1ccc(C(=O)NC)c(Cl)c1Cl | -3.5% |
